# Screening data deposited in PubChem by National Center for Advancing Translational Sciences (NCATS).
# Most compounds without a hit are left out; they make up all but 3.8% or so of the library.
# HT1080 IDH1KD tx – kills HT-1080 cells with IDH1 knockdown; actives 2% (n = 360,000); Potency, µM (top dose mostly 46.1 µM), without a hit: top-dose activity, negative = toxicity, usual class: cytotoxic; HT-1080 IDH1 knockdown viability, ATP luminescence, 48 h; AID 686971;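 also: 0% = DMSO wells and -100% = cell-free medium wells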
#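 After a 2 h attachment period, IDH1KD HT-1080 cells took pin-transferred compound for 48 h at 37 °C; ATP-based luminescence after 10 min room-temperature reagent incubation reported viability.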
# ATXN2 expr inh – inhibitors of ATXN2 expression; HEK-293 ATXN2-luciferase reporter, luminescence, 24 h; Potency, µM (titrated, usually from 57 µM), for inactives: at the top dose activity change, negative = inhibition, usual class: inhibitors; actives 0.72% (n = 360,000); AID 1745845; also: % is scaled to controls: 0 for no effect and ±100 for the full control effect; nearly all actives have a fitted effect of over 55% in size
#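 qHTS (up to 57 uM final) was run with 24 h compound exposure of reporter cells at 37 °C. Each well was multiplexed: SteadyGlo luminescence measured ATXN2-luciferase expression after a fluorogenic Gly-Phe-AFC viability readout (25 uM final).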
# TGFb inhibitor – blocks TGF-b signaling; HepG2 CAGA-GFP TGF-b/SMAD3 reporter, GFP fluorescence, 18 h; TGF-beta stimulated, 500 pg/mL final; actives 1.2% (n = 410,000); Potency, µM (top dose mostly 46.1 µM), for the others: at the highest dose activity, negative = inhibition, usual class: inhibitors; AID 588855; also: % is scaled to controls: 0 for no effect and ±100 for the full control effect; nearly all actives have a fitted effect of over 65% in size
#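 Smad-responsive CAGA-GFP expression was quantified in HEPG2 cells exposed to compounds and 500 pg/mL final TGF-beta for 18 h at 37 degrees C; unstimulated wells defined full inhibition.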
# S2 tox – viability counter-screen for ATXN expression inhibitors | actives 0.49% (n = 400,000) | S2 cells (HEK-293 line with an ATXN2-luciferase reporter) viability, CellTiter-Fluor protease fluorescence, 24 h | Potency, µM (top dose mostly 56.7 µM), most hits filed as cytotoxic; also: nearly all actives have a fitted effect of over 40% in size
# HT1080-NT tox – kills 2HG-producing HT-1080-NT fibrosarcoma cells; HT-1080-NT fibrosarcoma viability, CellTiter-Glo ATP luminescence, 48 h; Potency, µM (titrated, usually from 46.1 µM), for the others: top-dose activity, negative = less viability, actives largely listed as cytotoxic; actives 1.6% (n = 360,000);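 also: NT is the 2HG producing partner of a matched IDH1 knockdown line; 0% = DMSO-treated cells and -100% = media-only wells without cells; nearly all actives have a fitted effect of over 55% in size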
#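 HT-1080-NT fibrosarcoma cells (2HG-overproducing), 750 cells/well in RPMI with 5% FBS, dosed after 2 h and incubated 48 h at 37C. CellTiter-Glo luminescence normalized to DMSO and no-cell wells; concentration-response curves fitted and classed.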
# HepG2 viability – HepG2 cytotoxicity, counter-screen for TGF-b inhibitors; HepG2 CAGA-GFP viability, ATP luminescence, 18 h; Potency, µM (series often up to 46.1 µM), without a hit: at the top dose activity change, negative = cytotoxicity, usual class: cytotoxic; actives 0.76% (n = 410,000)
#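 HepG2 CAGA-GFP cells (1000/well, DMEM with 1% FBS) received compound, then TGF-beta at 500 pg/mL final, and were incubated 18 hours at 37 degrees C. Viability was read by CellTiter-Glo luminescence. Media-only wells were set as complete cell-killing and DMSO as no toxicity.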
# * hit, by the source's call; i = inactive; ? = inconclusive; / = not tested or not shown. Calls follow the shape of the dose curve; as a rule, active = well fitted curve in the direction sought with a large enough effect; inconclusive = small, poorly fitted or top-dose-only effect, or another doubt; inactive = no such curve, though single readings can be large; an effect the other way counts as inactive or inconclusive. Potency is read from the fitted curve at half-maximal effect.
SMILES,HT1080 IDH1KD tx,ATXN2 expr inh,TGFb inhibitor,S2 tox,HT1080-NT tox,HepG2 viability
CCC/C=C1/CCCOC(C(=O)NCCOC)(C(F)(F)F)C1 (stereo not drawn),/,/,-7.2%,/,/,-8.4%
COc1cccc(NC(CNS(=O)(=O)c2ccc(C)cc2)c2ccccc2)c1 (stereo not drawn),/,?,14.1µM*,?,/,-93.8%
Cc1ccccc1C(=O)Nc1cccc(-c2nnc(SCC(=O)NCc3ccco3)n2C)c1,/,/,-7.3%,/,/,-2.8%
COc1ccc(-n2c(CNC(=O)c3ccccc3C(F)(F)F)nnc2SC)cc1,/,/,/,i,/,/
Cc1ccccc1NC(=O)c1ccc(N(Cc2ccccc2)S(C)(=O)=O)cc1,/,?,?,/,/,-65.9%
C=CCC(Nc1ccccc1)C12C=CC(O1)C(C(=O)OC)=C2C(=O)OC (stereo not drawn),?,?,?,/,?,14.1µM*
CC(=O)c1ccc(F)c(-c2cc(C)cc3c2OC(CNC(=O)Cc2ccc4c(c2)OCO4)C3)c1 (stereo not drawn),/,/,/,i,/,/
CCN1CCN(c2nc(-c3ccccc3)c3ccccc3n2)CC1,?,-18.0%,-22.6%,i,13µM*,-11.5%
OCCN1CCN(Cc2cc(Cl)c3cccnc3c2O)CC1,3.16µM*,22.4µM*,?,i,5.01µM*,-26.2%
COc1ccc2c(c1)-c1nc(-n3ncc(C(=O)NCc4cccnc4)c3C3CC3)ncc1CC2,/,/,/,i,/,/
Cc1ccc(-c2nc(Nc3ccc(N4CCOCC4)cc3)c3ccccc3n2)cc1,20.6µM*,-41.8%,?,/,18.4µM*,-39.3%
C[n+]1cccc(O)c1SCc1ccccc1,23.1µM*,?,?,14.1µM*,-25.2%,-64.1%
Cc1ccc2[nH]c(C)c(/C=N/Nc3nc4ccccc4s3)c2c1,?,-20.3%,11.2µM*,i,?,-41.5%
COc1ccc(NC(=O)C#Cc2ccccc2)cc1,?,27.5%,?,i,?,27.4%
CC(=O)Cc1nsc(NC(=O)c2ccc(-c3cc(C(F)(F)F)ccc3Cl)o2)n1,11.2µM*,-3.0%,-8.1%,i,11.2µM*,-16.7%
O=C(Oc1ccc(Cl)c2cccnc12)N1CCCCC1,-23.3%,28.3%,0.7%,?,0.0%,4.5%
CNC(=O)C1CCN(S(=O)(=O)c2c(C)noc2/C=C/c2ccccc2F)CC1,-0.1%,-30.2%,-23.0%,i,1.3%,-24.4%
Cc1cnn(CCC(=O)NNC(=S)Nc2ccc(F)cc2)c1,13.3%,-11.2%,-1.0%,i,7.5%,-16.2%
O=C(c1cc([N+](=O)[O-])ccc1Cl)N1CCc2ccccc21,-16.3%,-10.6%,?,i,-3.6%,22.4%
COc1ccc(Nc2cc(C(=O)NCCCN3CCN(c4ccccc4F)CC3)c3ccccc3n2)c(OC)c1,/,/,11.2µM*,/,/,-43.8%
Cc1cc[n+](C2CCCCC2)c2ccccc12,/,/,-4.3%,/,/,-2.0%
COc1cc(C(=O)NCCc2csc(-c3ccc(Cl)cc3)n2)cc(OC)c1OC,/,20µM*,-13.9%,/,/,8.4%
CCC(=O)OCCNc1cc(Sc2nc3ccccc3s2)c2nonc2c1[N+](=O)[O-],2.82µM*,6.31µM*,7.94µM*,8.91µM*,-57.5%,12.6µM*
Cc1cc(C(=O)CSc2nc(N)cc(=O)[nH]2)c(C)n1CCc1ccc(F)cc1,25.9µM*,-22.4%,4.9%,i,-0.5%,-41.5%
CCOc1ccc(NC(=O)COC(=O)c2ccccc2OCc2ccccc2Br)cc1,10.8%,/,/,/,10.3%,/
SMILES,HT1080 IDH1KD tx,ATXN2 expr inh,TGFb inhibitor,S2 tox,HT1080-NT tox,HepG2 viability
Cc1ccc(CNC(=O)CSc2nc3ccsc3c(=O)n2NC(=O)c2ccccc2)cc1,2.2%,33.0%,-13.4%,i,-1.8%,-11.6%
O=C(Cn1cncn1)NCC1Cc2cc(-c3ccsc3)cc(Cl)c2O1 (stereo not drawn),/,/,/,i,/,/
Cc1ccc(C)c(N2CCN(C(=O)CCc3c(C)nn(-c4ccc(N5CCCC5)nn4)c3C)CC2)c1,/,/,12.6µM*,/,/,-36.2%
CCC[n+]1c(/C=C/c2c(OC)cc(OC)cc2OC)ccc2ccccc21,/,/,48.9%,/,/,-36.7%
CCCC[C@H](CN[C@@H](CNC)[C@H](C)CC)NCCC12CCC(CC1)C2,?,28.2µM*,?,28.2µM*,?,-102.1%
COc1cccc(N2CCN(Cc3nc4scc(-c5ccccc5)c4c(=O)[nH]3)CC2)c1,11.6µM*,-16.0%,-18.0%,i,13µM*,16.4%
OCc1ccc2c(c1)c(-c1ccc3c(c1)OCCO3)c(-c1ccccc1)n2-c1ccccc1,-18.0%,?,20µM*,?,?,-8.0%
CC1CN(c2ccc([N+](=O)[O-])c(NCCOc3ccc(Cl)cc3)c2)CC(C)N1 (stereo not drawn),?,/,?,/,?,14.1µM*
O=C(Nc1ccc(OC(F)F)c(Cl)c1)C(c1ccccc1)c1ccccc1,16.4µM*,?,22.4µM*,i,?,20µM*
CN1/C(=C\C(=O)CSc2nnc(NCc3ccccc3)s2)C(C)(C)c2ccccc21,-12.7%,-24.4%,?,?,-6.2%,-44.1%
Clc1ccc2nc(-c3ccccc3)cn2c1,4.1%,3.7%,0.0%,i,2.9%,-19.6%
Cc1cccc(-c2nc(CSCC(=O)N3CCN(c4ccccc4)CC3)c(C)o2)c1,/,/,11.2µM*,/,/,-27.0%
NC(=S)n1[nH]c(-c2ccc([N+](=O)[O-])cc2)c(N=Nc2ccc(Cl)cc2)c1=O,4.11µM*,?,2.51µM*,i,2.59µM*,2.51µM*
CCN(Cc1ccccc1)c1ccccc1,3.7%,4.1%,-1.1%,i,0.1%,-11.5%
COc1cccc(-c2csc(N3CCN(CC(=O)NNC(=O)c4ccc(Cl)cc4)CC3)n2)c1,11.2µM*,-9.6%,?,i,?,-28.9%
N#Cc1ccc(N/N=C/c2cn(-c3ccccc3)nc2-c2ccccc2)c([N+](=O)[O-])c1,13.9%,-2.6%,2.8%,i,6.7%,-3.5%
CCSc1ncc(Cl)c(C(=O)N(Cc2ccc(N(C)C)cc2)Cc2ccco2)n1,/,/,/,/,/,-36.6%
Cc1ccc2c(c1)C(=O)C(=O)N2CCOc1ccccc1,20.6µM*,18.3%,?,?,7.31µM*,-9.4%
COc1ccc(-c2csc(NC(CO)c3nc4ccccc4n3Cc3ccc(C)cc3)n2)cc1 (stereo not drawn),-6.5%,-6.6%,?,?,?,-30.0%
CN=c1scc(-c2ccc(F)cc2)n1/N=C/c1ccc(O)c(O)c1,8.2µM*,?,?,?,?,-6.4%
CCCc1nc2cccnc2n1C1CCN(C(=O)CC2NC(=O)c3ccccc32)CC1 (stereo not drawn),/,/,/,i,/,/
c1cnc2[nH]ccc2c1,/,/,-4.9%,/,/,4.1%
